Our source for the max response, Potency and outcome values is PubChem BioAssay (NCATS).

Each structure is given as a SMILES string. Records with an inconclusive call do not appear. A number with no mark means an inactive call. The source made the active and inactive calls. The call rests on the fitted dose curve; in most records, active means well fitted inhibition curve with a large enough effect; inconclusive means small, poorly fitted or top-dose-only effect; inactive means flat fitted curve, though single readings scatter.

One test relates to CRL-7250. In words: Cytotoxic Profiling of Annotated Libraries Using Quantitative High-Throughput Screening (AID 1296008). Further: potency means the concentration at half of the fitted maximal effect. On max response: on the % scale 0 is the no-effect control and ±100 the full control effect. The note with it: Five cell lines viability, CellTiter-Glo ATP luminescence, 48-72 h; max response: active compounds read low. The gist of the method:
(§1)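 Compounds were pin-transferred onto cells and incubated 48 or 72 hr at 37 degree Celsius, 95% humidity. CellTiter-Glo was added, plates sat 10 min at room temperature, then ATP-coupled luminescence was imaged as the viability read-out.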
(In general: Cellular ATP, detected with luciferase, serves as a proxy for viable cell number.)

In a further test the test system is HEK293. The description is as above. The note with it: Five cell lines viability, CellTiter-Glo ATP luminescence, 48-72 h; max response: active compounds read low. The gist of the method: as §1
In test [1] the test system is HaCat. The test is described as above. The note with it: Five cell lines viability, CellTiter-Glo ATP luminescence, 48-72 h; max response: active compounds read low. The gist of the method: as §1
The next test deals with KB-3-1. Described as above. Particulars: Five cell lines viability, CellTiter-Glo ATP luminescence, 48-72 h; max response: active compounds read low. In a few lines: as §1
In the next test the test system is NIH3T3. The test is described as above. The note with it: Five cell lines viability, CellTiter-Glo ATP luminescence, 48-72 h; max response: active compounds read low. The gist of the method: as §1
The subject of test [2] is HACAT. Kind of test: qHTS assay to identify novel small-molecules to repurpose for Merkel cell carcinoma treatment (AID 1296009). The note with it: MCC and control cell lines, CellTiter-Glo viability, 72 h; at 44.8 µM (top of the series) unless noted. In a few lines: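 Viability readout: ATP luminescence (CellTiter-Glo) after 72 hr drug exposure at 37 degree celsius. Dose-response format was 8 points for NPC and 11 points for MIPE; data normalized to in-plate controls.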
A general note: In qHTS, concentration-response curves come from the screen itself.

The test system of a further test is HB3. Kind of test: qHTS profiling for inhibitors of Plasmodium falciparum proliferation (AID 504749). Further: potency means the concentration at half of the fitted maximal effect. The note with it: P. falciparum in erythrocytes, SYBR Green DNA, 72 h; series mostly up to 28.7 µM. In a few lines:
(§2)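 Quantitative HTS: compounds pinned into medium, infected erythrocytes added (0.3% parasitemia, 2.5% hematocrit), 72 h culture at 37 C under 5% CO2. Saponin/Triton lysis with SYBR Green I, overnight RT, then fluorescence read.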

In the next test the test system is ICS. The description is as above. The note with it: P. falciparum in erythrocytes, SYBR Green DNA, 72 h; series mostly up to 28.7 µM. The gist of the method:
as §2

Another test concerns N140. The description is as above. The note with it: P. falciparum in erythrocytes, SYBR Green DNA, 72 h; series mostly up to 28.7 µM. In a few lines: as §2
The next test relates to P93_24. The test is described as above. Particulars: P. falciparum in erythrocytes, SYBR Green DNA, 72 h; series mostly up to 28.7 µM. In a few lines:
as §2

The subject of another test is P94_40. The description is as above. The note with it: P. falciparum in erythrocytes, SYBR Green DNA, 72 h; series mostly up to 28.7 µM. The gist of the method:
as §2

The subject of a further test is PAD. The test is described as above. The note with it: P. falciparum in erythrocytes, SYBR Green DNA, 72 h; series mostly up to 28.7 µM. In a few lines:
as §2

The subject of the next test is PC26. The description is as above. The note with it: P. falciparum in erythrocytes, SYBR Green DNA, 72 h; series mostly up to 28.7 µM. In a few lines:
as §2

The subject of the next test is PC49. The description is as above. The note with it: P. falciparum in erythrocytes, SYBR Green DNA, 72 h; series mostly up to 28.7 µM. The gist of the method:
as §2

Another test deals with SC27B. The test is described as above. The note with it: P. falciparum in erythrocytes, SYBR Green DNA, 72 h; series mostly up to 28.7 µM. The gist of the method:
as §2

The next test has as its system TAB109. Described as above. Particulars: P. falciparum in erythrocytes, SYBR Green DNA, 72 h; series mostly up to 28.7 µM. In a few lines: as §2
For the next test, the system named is TAB113. Described as above. The note with it: P. falciparum in erythrocytes, SYBR Green DNA, 72 h; series mostly up to 28.7 µM. The gist of the method:
as §2

The test system of a further test is TAB165. The description is as above. Particulars: P. falciparum in erythrocytes, SYBR Green DNA, 72 h; series mostly up to 28.7 µM. In a few lines:
as §2
Further: nearly all actives have a fitted effect of over 60% in size.

Take `Oc1ccc(CCNCCCCCCNCCc2ccccc2)cc1O`: the max response is -8.57% in the test on CRL-7250, -20.6% in the test on KB-3-1 and -5.45% in the test with NIH3T3. For the same molecule, the Potency in the test on HEK293 was 23.7 µM (active). The outcome in the test on HaCat [1] and in the test with HACAT [2] was inactive.

Turning to `CC(C)(C)c1nnc(NS(=O)(=O)c2ccccc2)s1`, the figures for the max response in the test with CRL-7250, with KB-3-1 and in the test on NIH3T3 were 4.99%, 3.82% and 1.08%, respectively. Moreover, the result in the test on HEK293, in the test on HaCat [1] and in the test with HACAT [2] was inactive.

Take `CCOC(=O)NNc1ccc(N(CC)CC(C)O)nn1` (stereo unspecified): the results for the max response with CRL-7250, in the test on KB-3-1 and in the test on NIH3T3 were 2.28%, -6.42% and 4.97%, respectively. Besides, the result with HEK293, with HaCat [1] and in the test with HACAT [2] was inactive.

Turning to `CC(=O)Nc1c(I)c(NC(C)=O)c(I)c(C(=O)O)c1I`, the max response with CRL-7250 was 2.5%; in the test on HEK293, 2.17%; with KB-3-1, -3.56%; in the test with NIH3T3 it was 4.63%. For the same molecule, the result in the test on HaCat [1] and in the test on HACAT [2] was inactive.

With `O=C(O)[C@H](O)[C@@H](O)[C@H](O[C@@H]1O[C@H](CO)[C@H](O)[C@H](O)[C@H]1O)[C@H](O)CO`, the max response with CRL-7250 was -2.55%; with KB-3-1 it was -11.9%; in the test with NIH3T3, -0.868%. Moreover, the result in the test with HEK293, in the test on HaCat [1] and with HACAT [2] was inactive.

On to `CCCCCCCCCCCCCC[N+](C)(C)C`, for which the Potency is 6.31 µM (active) in the test with HB3; 2.51 µM (active) in the test with ICS; 6.31 µM (active) in the test on N140; 5.01 µM (active) with P93_24; 6.31 µM (active) in the test on P94_40; 10 µM (active) in the test on PAD. Moreover, the Potency in the test with PC26 was 6.01 µM (active); with SC27B it was 6.31 µM (active); with TAB109, 4.47 µM (active); in the test on TAB113 it was 5.01 µM (active); in the test with TAB165, 5.62 µM (active); with CRL-7250 it was 7.5 µM (active). Moreover, the Potency in the test on HEK293 was 2.66 µM (active); with HaCat [1], 5.96 µM (active); in the test with KB-3-1, 16.4 µM (active); with NIH3T3, 23.7 µM (active). Further, in the test on PC49, the Potency result is “inactive”.

Regarding `O=C(CCCl)NCCc1ccccc1`, the result in the test on CRL-7250 was inactive. Further, the max response with HEK293 was -1.92%; in the test with HaCat [1], 0.301%; with NIH3T3, -1.58%.
